Test results reported in PubChem BioAssay AID602350 (Broad Institute, 2012).
Potency and affinity values are given separately. The source made the active and inactive calls.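 The calls were made as follows: active = absorbance falls by 30% or more versus neutral controls, with a potency fitted within twice the top valid dose; inconclusive = no clear call, values can overlap the other calls; inactive = change opposite to expected direction, plus the rest.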

Target: Protein disulfide-isomerase (Homo sapiens) (UniProt P07237)
Sequence (P07237 whole entry, looked up): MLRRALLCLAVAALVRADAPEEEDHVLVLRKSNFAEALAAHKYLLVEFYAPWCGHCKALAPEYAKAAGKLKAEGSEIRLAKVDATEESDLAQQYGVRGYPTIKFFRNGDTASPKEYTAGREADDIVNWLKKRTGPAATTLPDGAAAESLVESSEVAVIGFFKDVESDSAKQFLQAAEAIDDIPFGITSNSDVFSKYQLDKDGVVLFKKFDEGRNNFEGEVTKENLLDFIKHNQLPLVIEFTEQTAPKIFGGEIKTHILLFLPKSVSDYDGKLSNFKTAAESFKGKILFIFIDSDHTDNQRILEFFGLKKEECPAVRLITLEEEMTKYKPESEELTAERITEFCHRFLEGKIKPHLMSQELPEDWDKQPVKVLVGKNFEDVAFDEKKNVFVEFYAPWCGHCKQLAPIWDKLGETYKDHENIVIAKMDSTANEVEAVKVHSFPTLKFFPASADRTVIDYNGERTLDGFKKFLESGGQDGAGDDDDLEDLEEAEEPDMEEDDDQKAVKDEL
Experiment: inhibition of PDI-driven insulin aggregation – biochemical, turbidity, absorbance, cherry-picked samples, dose response (AID 602350);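 also: 0% = neutral controls and -100% = rutin hydrate positive control wells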
Details: recombinant PDI insulin aggregation, absorbance 650 nm, 90 min; series mostly up to 19.5 µM

outcome, inactive:
C[C@]12CC[C@@H]3c4ccc(O)cc4C(=O)C[C@H]3[C@@H]1CC[C@@H]2O
Cc1sc(NC(=O)CCl)c(C(=O)c2ccccc2)c1C
O=C1CC(C(=O)N2CCc3ccccc32)CN1c1ccc(F)cc1 (stereo unspecified)
Cc1ccc(NC(=O)NC(=O)CN2CCC(C(N)=O)CC2)c(C)c1
CC(O)(c1cccnc1)c1nc(-c2cc(F)cc(F)c2)cs1 (stereo unspecified)
CCCCn1c(SCC(=O)NC2CCS(=O)(=O)C2)nc2ccccc2c1=O (stereo unspecified)
COc1ccccc1NS(=O)(=O)c1ccc(C)c(C(=O)NCC2(N(C)C)CCCCC2)c1
CSc1cccc(NC(=O)CN(C)S(=O)(=O)c2ccc(F)cc2)c1
CCOC(=O)c1cc(S(=O)(=O)N2CCN(C(=O)OCC)CC2)cn1C
Cc1cccc(NC(=S)NCC23C=CC(O2)C2C(=O)N(c4ccc(Cl)cc4)C(=O)C23)c1 (stereo unspecified)
Cc1noc(C)c1C(=O)OCC(=O)NCCc1ccc(Cl)cc1
CCOc1ccc2[nH]c(=O)c(CN(CCO)C(=O)CC)cc2c1
O=C(Nc1cccc(S(=O)(=O)Nc2ccc(SC(F)F)cc2)c1)C1CCC1
O=C(NCCN1CCOCC1)c1cccnc1SCc1ccccc1Cl
C[C@@H](CN1C2=NC[C@H](Cc3ccc(O)cc3)N2C[C@H]1Cc1ccc(O)cc1)NC(=O)CCC1CCCCC1

Activity change, negative = inhibition, inactive:
COc1ccc(C[C@@H]2OC3(C=CC(=O)C=C3)O[C@H]2Cc2ccc(OC)cc2)cc1 -2.56% [at 2.1 µM]
